# Measured values as given in the supplement of paper PMC3898565.
# ± gives the uncertainty stated by the source.
# System: U87
# Assay: cell viability relative to vehicle control; higher = less growth inhibition (less active)
# Settings: 10 µM; 72 h
# 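Further: viable cell number estimated from Alamar Blue fluorescence read at 560/90, part of a single-dose primary screen of an FDA-approved drug library.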
row,SMILES,cell viability
1,CCOC(=O)O[C@]1(C(=O)OCCl)CC[C@H]2[C@@H]3CCC4=CC(=O)C=C[C@]4(C)[C@H]3[C@@H](O)C[C@@]21C,104 ± 1.4%
2,O=C(NCCN1CCOCC1)c1ccc(Cl)cc1 [4-Chloro-N-(2-morpholin-4-yl-ethyl)-benzamide],80.9 ± 3.8%
3,C[C@@H]1C[C@H]2[C@@H]3CCC4=CC(=O)C=C[C@]4(C)[C@@]3(F)[C@@H](O)C[C@]2(C)[C@H]1C(=O)CO,106 ± 0.2%
4,CC(N/C(=N\C#N)Nc1ccncc1)C(C)(C)C (centres undefined) [Pinacidil monohydrate],105 ± 1.1%
5,"OC[C@H]1O[C@@H](n2cnc3c(N[C@H]4CCC[C@@H]4O)ncnc32)[C@@H](O)C1O (stereo partly drawn) [Adenosine, N-(2-hydroxycyclopentyl)-, (1S-trans)- [CAS]]",110.8 ± 0.42%
6,CCOC(=O)[C@H](CCc1ccccc1)N[C@H]1CCc2ccccc2N(CC(=O)O)C1=O,107 ± 1.2%
7,CC(c1cc2ccccc2s1)N(O)C(N)=O (centres undefined),104.1 ± 1%
8,COc1cc(C)nc(-n2nc(C)cc2OC)n1,104 ± 1.9%
9,C[N+]1(C)CCC(OC(=O)C(O)(c2ccccc2)C2CCCC2)C1 (centres undefined) [Glycopyrrolate],103 ± 1.1%
10,Fc1ccc([C@@H]2CCNC[C@H]2COc2ccc3c(c2)OCO3)cc1,104.5 ± 1%
11,CC(C)/N=c1\cc2n(-c3ccc(Cl)cc3)c3ccccc3nc-2cc1Nc1ccc(Cl)cc1,51.3 ± 3%
12,CCOc1cc(CC(=O)N[C@@H](CC(C)C)c2ccccc2N2CCCCC2)ccc1C(=O)O,105 ± 1.5%
13,CC(C)[C@H](N)C(=O)OCCOCn1cnc2c(=O)nc(N)[nH]c21,103 ± 1.8%
14,Cc1nc2ccccn2c(=O)c1CCN1CCC(C(=O)c2ccc(F)cc2)CC1,97.4 ± 1.5%
15,NC(=O)N1c2ccccc2CC(=O)c2ccccc21 [Trileptal],102 ± 2.4%
16,Clc1ccc2c(c1)CCc1cccnc1C2=C1CCNCC1,101.5 ± 0.94%
17,CN(C)CCc1c[nH]c2ccc(Cn3cncn3)cc12,101 ± 4.5%
18,CC[C@@]1(O)C(=O)OCc2c1cc1n(c2=O)Cc2cc3c(CN(C)C)c(O)ccc3nc2-1,24.1 ± 2%
19,c1ccc(-c2ccc(C(c3ccccc3)n3ccnc3)cc2)cc1 (centres undefined),101 ± 1.2%
20,CN(C)[C@@H]1C(O)=C(C(=O)NCN2CCCC2)C(=O)[C@@]2(O)C(O)=C3C(=O)c4c(O)cccc4[C@@](C)(O)[C@H]3C[C@@H]12,107 ± 2.1%

row,SMILES,cell viability
1,CC[C@]1(O)C[C@@H]2CN(CCc3c([nH]c4ccccc34)[C@@](C(=O)OC)(c3cc4c(cc3OC)N(C)[C@H]3[C@@](O)(C(N)=O)[C@H](O)[C@]5(CC)C=CCN6CC[C@]43[C@@H]65)C2)C1,24.7 ± 8.7%
2,COc1cc2c(cc1OC)C(=O)C(CC1CCN(Cc3ccccc3)CC1)C2 (centres undefined) [Donepezil],99.1 ± 1.4%
3,CC(C)Oc1ccc2c(=O)c(-c3ccccc3)coc2c1,101 ± 2.6%
4,O=C1c2cccc3c2[C@H](CCC3)CN1[C@@H]1CN2CCC1CC2,84.3 ± 1.7%
5,Oc1ccc(/C=C/c2cc(O)cc(O)c2)cc1 [resveratrol],100.5 ± 0.97%
6,OC[C@H]1O[C@@H](Oc2cc(O)cc(/C=C/c3ccc(O)cc3)c2)[C@H](O)[C@@H](O)[C@@H]1O,99.7 ± 3.1%
7,CNS(=O)(=O)Cc1ccc2[nH]cc(CCN(C)C)c2c1,101 ± 1.5%
8,Oc1ccc(C2CNCCc3c2cc(O)c(O)c3Cl)cc1 (centres undefined),103 ± 2.8%
9,Nc1nc2ccc(Cl)cc2c2nc(-c3ccco3)nn12,93.4 ± 5.3%
10,O=C1Nc2ccccc2/C1=C1/Nc2ccccc2C1=O [indirubin],99.6 ± 1.4%
11,COc1ccc(CC(C)NCC(O)c2ccc(O)c(NC=O)c2)cc1 (centres undefined),98.7 ± 1.3%
12,CC#C[C@]1(O)CC[C@H]2[C@@H]3CCC4=CC(=O)CCC4=C3[C@@H](c3ccc(N(C)C)cc3)C[C@@]21C,105 ± 1.6%
13,CN1[C@@H]2CC[C@H]1C[C@@H](OC(=O)c1c[nH]c3ccccc13)C2,105.3 ± 0.81%
14,Cc1c2oc3c(C)ccc(C(=O)N[C@@H]4C(=O)N[C@H](C(C)C)C(=O)N5CCC[C@H]5C(=O)N(C)CC(=O)N(C)[C@@H](C(C)C)C(=O)O[C@@H]4C)c3nc-2c(C(=O)N[C@@H]2C(=O)N[C@H](C(C)C)C(=O)N3CCC[C@H]3C(=O)N(C)CC(=O)N(C)[C@@H](C(C)C)C(=O)O[C@@H]2C)c(N)c1=O,16.2 ± 2.6%
15,CN1CCc2cc(Cl)c(O)cc2[C@@H](c2ccccc2)C1,97.5 ± 6.3%
16,CCOC(=O)OC(C)OC1=C(C(=O)Nc2ccccn2)N(C)S(=O)(=O)c2ccccc21 (centres undefined),107 ± 1.1%
17,N#Cc1ccc(C(c2ccc(C#N)cc2)n2cncn2)cc1,103 ± 1.3%
18,COc1cccc2c1C(=O)c1c(O)c3c(c(O)c1C2=O)C[C@@](O)(C(=O)CO)C[C@@H]3O[C@H]1C[C@H](N)[C@@H](O)[C@H](C)O1,23.3 ± 0.39%
19,CC1=Nc2ccc(Cl)cc2S(=O)(=O)N1,101 ± 1.6%
